KCNK9 inh = inhibitors of human KCNK9 two-pore domain potassium channel; Q9NPC2; HEK293 KCNK9, FluxOR thallium flux fluorescence; stronger effect = lower value; B-score at 10 µM; actives 1.2% (n = 310,000);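 active = ratio B-score over 3 SD below the library mean, with starting fluorescence within 5 SD of its mean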;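 note: negative B-score means less thallium flux so channel inhibition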
Target sequence (Q9NPC2 whole entry, looked up, the tested form may be a part): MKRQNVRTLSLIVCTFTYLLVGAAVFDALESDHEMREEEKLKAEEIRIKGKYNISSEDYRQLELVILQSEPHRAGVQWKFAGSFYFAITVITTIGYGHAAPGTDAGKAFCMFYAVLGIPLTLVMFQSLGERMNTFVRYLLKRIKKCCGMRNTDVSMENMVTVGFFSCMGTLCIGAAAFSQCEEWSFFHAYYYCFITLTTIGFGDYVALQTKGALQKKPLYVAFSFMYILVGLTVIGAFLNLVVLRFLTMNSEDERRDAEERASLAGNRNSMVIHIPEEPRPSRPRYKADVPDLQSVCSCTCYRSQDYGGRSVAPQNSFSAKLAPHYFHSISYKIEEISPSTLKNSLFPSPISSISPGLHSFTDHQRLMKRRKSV
TMEM16A act = activates or potentiates the mouse TMEM16A chloride channel; AID 623877; HEK293 TMEM16A/YFP-H148Q/I152L, iodide quench fluorescence; stronger effect = lower value; actives 0.3% (n = 340,000); Q8BHY3; B-score at 10 µM;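 active = fluorescence-ratio B-score plate-corrected deviation score at least 3 library SD below zero, with starting fluorescence score within 5 deviations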;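 note: channel opened by trigger with iodide after compound preincubation; score built on the fluorescence ratio of max minus min over baseline; more negative score means more quench and so TMEM16A activation or potentiation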
KCNK3 block = human KCNK3 channel inhibition, primary screen. B-score at 10 µM. actives 0.84% (n = 340,000). AID 602410. CHO-KCNK3 thallium flux, FluxOR fluorescence; stronger effect = lower value;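 active = B-score under library mean minus 4 SD, starting fluorescence ratio at most library mean plus 5 SD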;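 note: more negative B-score means stronger inhibition of thallium flux through KCNK3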
Kir21 inh = Kir2.1 (mouse) channel inhibition; actives 0.85% (n = 310,000); B-score at 10 µM; HEK293-Kir2.1, FluxOR thallium flux fluorescence; stronger effect = lower value; AID 1672; P35561;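 active = fluorescence ratio B-score at or below minus 3 SD of library scores, with starting-brightness B-score within 2 SD, cut at about -4.2 in these data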;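 note: channel flux triggered by added potassium and thallium sulfate stimulus; B-score of peak minus minimum fluorescence over baseline after thallium stimulus; more negative B-score means stronger Kir2.1 block with less thallium influx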
ANO1 block = blocks the mouse calcium-activated chloride channel TMEM16A; AID 588511; normalized B-score (activity score, 25-100; higher = stronger inhibition) at 10 µM; actives 1.2% (n = 310,000); Q8BHY3; HEK293 TMEM16A/YFP iodide influx fluorescence, ionomycin;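 active = ratio plate-corrected score three or more library SD toward inhibition, starting fluorescence score within five deviations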;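 note: score derived from kinetic fluorescence span divided by baseline fluorescence per well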
KCNK9 block conf = confirmation of human KCNK9 potassium channel inhibitors | HEK293 KCNK9 cells, FluxOR thallium flux fluorescence | shares compounds with KCNK9 inh | AID 492992 | actives 43% (n = 4,900) | inhibition, % at 10 µM;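 active = thallium signal inhibited by more than 5 SD of the compound-free buffer control wells, on both duplicate plates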;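 note: 0% = assay buffer control wells without compound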
Kir21 sel = selectivity of KCNK9 modulators against mouse Kir2.1; shares compounds with KCNK9 inh; Kir2.1 cells, FluxOR thallium flux fluorescence; inhibition, % at 10 µM; actives 4% (n = 4,900);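 active = thallium signal drop more than 5 SD beyond the mean of the no-compound control wells, seen in both duplicate plates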;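 note: signal is fluorescence rise after thallium addition divided by baseline fluorescence; plate controls were assay buffer only for no effect and full block by chlorpromazine control for full effect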
KCNK9 uninduced = second check of KCNK9 modulator effects in non-induced HEK293 cells | shares compounds with KCNK9 inh | FluxOR thallium flux | inhibition, % at 10 µM | actives 40% (n = 4,900) | AID 492997;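 active = thallium signal drop beyond 5 SD of the untreated control mean, on both duplicate plates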;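 note: plate controls were buffer only IC0 wells for no effect and SID17386958 at its maximal inhibitory level for full effect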
Numbers without * were called inactive. Only some compounds are listed: those with a hit (about 3.5% of all), similar ones and a draw of the others.

Results for O=C(O)c1ccc(NNC(=S)Nc2cc(C(F)(F)F)ccc2Cl)cc1 ?
KCNK9 inh: inactive; TMEM16A act: inactive; KCNK3 block: inactive; Kir21 inh: -1.5; ANO1 block: inactive

Results for CCOc1ccc(S(=O)(=O)NCCC(=O)OCC(=O)NC(=O)c2cccn2C)cc1 ?
TMEM16A act: inactive; KCNK3 block: inactive

How did O=C(NCc1ccccc1)C1=C[C@H](c2ccc(Br)cc2)C[C@H](OCc2ccc(CO)cc2)O1 do in these assays?
KCNK9 inh: inactive; TMEM16A act: inactive; KCNK3 block: inactive; Kir21 inh: 0.01; ANO1 block: inactive; KCNK9 block conf: inactive; Kir21 sel: inactive; KCNK9 uninduced: inactive

What do the screens show for `CCCOc1ncnc2c1[nH]c1ccccc12`?
KCNK9 inh: inactive; TMEM16A act: inactive; KCNK3 block: inactive; Kir21 inh: 0.57; ANO1 block: inactive

How did COCC(C)N=C1NN=C(c2c[nH]c3ccccc23)CS1 (configuration not stated) do in these assays?
KCNK9 inh: inactive; TMEM16A act: inactive; KCNK3 block: inactive; Kir21 inh: 1.4; ANO1 block: inactive

What do the screens show for `O=[N+]([O-])c1ccc(CSc2nnc(SCc3ccc(Cl)cc3)s2)cc1`?
KCNK9 inh: -9.3*; TMEM16A act: inactive; KCNK3 block: inactive; Kir21 inh: -0.49; ANO1 block: inactive; KCNK9 block conf: 45%*; Kir21 sel: inactive; KCNK9 uninduced: 46%*

What do the screens show for `COc1ccccc1/C=C/c1nc(S(=O)(=O)c2ccccc2)c(N(C)C)o1`?
KCNK9 inh: -11*; TMEM16A act: inactive; KCNK3 block: inactive; Kir21 inh: -0.35; ANO1 block: inactive; KCNK9 block conf: 53%*; Kir21 sel: inactive; KCNK9 uninduced: 28%*

Results for COc1ccc(NS(=O)(=O)c2ccc3oc(SC)nc3c2)cc1 ?
KCNK9 inh: inactive; TMEM16A act: inactive; KCNK3 block: inactive; Kir21 inh: -1.2; ANO1 block: inactive

How did CCOC1(OCC)N=C(N)C2(C#N)C(c3ccc(NC(C)=O)cc3)C12C#N (configuration not stated) do in these assays?
KCNK9 inh: inactive; TMEM16A act: inactive; KCNK3 block: inactive; Kir21 inh: -1.9; ANO1 block: inactive

Results for O=S(=O)(c1ccc(NC(=S)Nc2ccccc2)cc1)N1CCOCC1 ?
KCNK9 inh: inactive; TMEM16A act: inactive; KCNK3 block: inactive; Kir21 inh: -1.8; ANO1 block: inactive

Results for COCCn1ccc2c(OCC(=O)NCc3ccc(C)cc3)cccc2c1=O ?
KCNK9 inh: inactive; TMEM16A act: inactive; KCNK3 block: inactive; Kir21 inh: 0.32; ANO1 block: inactive

What do the screens show for `O=c1c2ccccc2nc(SCc2nnc(-c3ccccc3Br)o2)n1Cc1ccco1`?
KCNK9 inh: inactive; TMEM16A act: inactive; KCNK3 block: inactive; Kir21 inh: -0.16; ANO1 block: inactive

Results for COc1nc(C)cc(C)c1S(=O)(=O)c1ccccc1C ?
KCNK9 inh: inactive; TMEM16A act: inactive; KCNK3 block: inactive; Kir21 inh: -1.4; ANO1 block: inactive

Results for CS(=O)(=O)Nc1ccc(C2=NN(S(=O)(=O)c3ccc(F)cc3)C(c3ccco3)C2)cc1 (configuration not stated) ?
KCNK9 inh: -10*; TMEM16A act: inactive; KCNK3 block: inactive; Kir21 inh: -2; ANO1 block: inactive; KCNK9 block conf: 38%*; Kir21 sel: inactive; KCNK9 uninduced: inactive

What do the screens show for `COc1cc(-c2c(C#N)c(N)nc(SCc3ccncc3)c2C#N)cc(OC)c1OC`?
KCNK9 inh: -10*; TMEM16A act: inactive; KCNK3 block: inactive; Kir21 inh: 0.05; ANO1 block: inactive; KCNK9 block conf: inactive; Kir21 sel: inactive; KCNK9 uninduced: 27%*

How did CC(=O)c1cn(Cc2ccccc2)c(=O)n(Cc2ccc(F)cc2)c1=O do in these assays?
KCNK9 inh: inactive; TMEM16A act: inactive; KCNK3 block: inactive; Kir21 inh: -0.23; ANO1 block: inactive

What do the screens show for `CC(=O)n1cc([C@H]2C=C(C(=O)NCc3ccccc3)O[C@@H](OCc3ccc(CO)cc3)C2)c2ccccc21`?
KCNK9 inh: inactive; TMEM16A act: inactive; KCNK3 block: inactive; Kir21 inh: 0.02; ANO1 block: inactive; KCNK9 block conf: inactive; Kir21 sel: inactive; KCNK9 uninduced: inactive

Results for Cc1ccc(S(=O)(=O)c2nc(S(C)(=O)=O)sc2N2CCC(C)CC2)cc1 ?
KCNK9 inh: inactive; TMEM16A act: inactive; KCNK3 block: inactive; Kir21 inh: -0.35; ANO1 block: inactive

What do the screens show for `N#Cc1cnn(Cc2ccccc2)c1/N=C/N1CCOCC1`?
KCNK9 inh: inactive; TMEM16A act: inactive; KCNK3 block: inactive; Kir21 inh: 0.53; ANO1 block: inactive

Results for Cc1ccc(C(CC(=O)NCCCN(C)C)c2ccc(OC(C)C)cc2)cc1 (configuration not stated) ?
KCNK9 inh: inactive; TMEM16A act: inactive; KCNK3 block: inactive; Kir21 inh: -1.2; ANO1 block: inactive

How did O=S(=O)(Nc1nc(-c2sccc2Cl)cs1)c1cc(Cl)ccc1Cl do in these assays?
KCNK9 inh: inactive; TMEM16A act: inactive; KCNK3 block: inactive; Kir21 inh: 1.3; ANO1 block: 100*; KCNK9 block conf: inactive; Kir21 sel: inactive; KCNK9 uninduced: inactive

What do the screens show for `Cc1c(NC(=O)C(C)OC(=O)c2ccc(Br)o2)c(=O)n(-c2ccccc2)n1C` (configuration not stated)?
KCNK9 inh: inactive; TMEM16A act: inactive; KCNK3 block: inactive; Kir21 inh: 0.43; ANO1 block: inactive

Results for Cc1cccc(/C=N/n2c(COc3ccccc3)n[nH]c2=S)c1 ?
KCNK9 inh: -9*; TMEM16A act: inactive; KCNK3 block: inactive; Kir21 inh: -0.84; ANO1 block: inactive; KCNK9 block conf: inactive; Kir21 sel: inactive; KCNK9 uninduced: inactive
